Source: PubChem BioAssay (several laboratories)
hiPSC survival – increases survival of single human iPS cells | hiPSC single-cell survival, ATPlite luminescence; 100% = ROCK inhibitor wells, 0% = DMSO | survival enhancement, % at 20 µM | hit rate 0.044% among 360,000; in the data active = survival enhancement above about 18%;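 also: cells exposed to compounds for 16 hours before the ATP read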
ABCB6 inh MLPCN – blocks the human ABCB6 transporter | Q9NP58 | K562-ABCB6 porphyrin accumulation, flow cytometry, 1 h; active compounds read low | fluorescence ratio to DMSO, % at 10 µM | hit rate 0.19% among 360,000;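 active = fluorescence ratio to DMSO below 75%, the collection mean minus 3 SD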;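 also: signal is porphyrin accumulated inside mitochondria; 100% equals median channel fluorescence of DMSO control wells; lower ratio means ABCB6 inhibition with less porphyrin fluorescence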
Target sequence (Q9NP58 whole entry, looked up): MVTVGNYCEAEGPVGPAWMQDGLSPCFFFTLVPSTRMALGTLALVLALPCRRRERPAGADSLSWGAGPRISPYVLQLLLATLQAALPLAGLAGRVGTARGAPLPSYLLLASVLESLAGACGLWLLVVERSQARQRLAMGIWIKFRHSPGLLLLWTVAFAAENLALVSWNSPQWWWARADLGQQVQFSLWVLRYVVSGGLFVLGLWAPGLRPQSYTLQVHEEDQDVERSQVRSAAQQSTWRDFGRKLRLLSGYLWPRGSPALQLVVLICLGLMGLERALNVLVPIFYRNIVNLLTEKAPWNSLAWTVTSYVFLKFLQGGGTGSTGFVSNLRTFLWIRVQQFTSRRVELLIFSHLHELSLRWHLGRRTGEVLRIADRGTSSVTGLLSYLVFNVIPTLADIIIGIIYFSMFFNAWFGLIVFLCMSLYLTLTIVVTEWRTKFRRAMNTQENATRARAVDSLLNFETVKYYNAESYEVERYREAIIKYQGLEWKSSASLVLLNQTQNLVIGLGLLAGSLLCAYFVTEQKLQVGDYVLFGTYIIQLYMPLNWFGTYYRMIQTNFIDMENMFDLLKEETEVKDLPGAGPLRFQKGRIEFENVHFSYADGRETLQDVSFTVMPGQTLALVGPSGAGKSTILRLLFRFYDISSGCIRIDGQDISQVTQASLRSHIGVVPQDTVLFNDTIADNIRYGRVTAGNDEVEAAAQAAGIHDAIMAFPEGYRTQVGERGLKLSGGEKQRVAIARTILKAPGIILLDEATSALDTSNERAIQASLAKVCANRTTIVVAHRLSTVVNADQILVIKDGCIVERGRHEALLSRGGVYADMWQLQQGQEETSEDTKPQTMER
Myeloid diff MLP – compounds promoting myeloid differentiation; hit rate 1% among 360,000; ER-HoxA9 myeloid progenitors, lysozyme-GFP differentiation, flow cytometry; calls only at 10 µM; AID 624256;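 active = normalized GFP-positive differentiation at or above the plate's own cutoff, the solvent-only control mean plus 3 SD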;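 also: cells exposed to compound for four days before flow analysis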
MIN6 prolif – induces beta-cell replication in MIN6 cells; proliferation, % at 10 µM; MIN6 cells proliferation, ATPlite luminescence, 48 h; cells starved in 0.2% serum; 100% = growth in 10% serum; hit rate 0.29% among 330,000;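 active = compounds whose signal lies at least 3.5 SD above the mean of all wells on their plate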;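 also: 0% = DMSO-treated cells in low-serum medium and 100% = 10% serum control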
H9c2 protect – protects H9c2 cardiomyocytes from peroxide injury; H2O2 injury protection, ATPLite, 2 h; protection from H2O2 cell death, % at 20 µM; hit rate 0.63% among 360,000;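 active = compounds giving at least 50% protection of heart cells from peroxide-induced death in the single-dose screen, raw or plate-pattern-corrected value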;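 also: 0% = DMSO wells with peroxide and 100% = DMSO wells without peroxide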
Myeloid diff – promotes myeloid progenitor differentiation | shares compounds with Myeloid diff MLP | ER-HoxA9 myeloid progenitors, GFP/Mac1 double-positive flow | calls only | hit rate 2% among 2,300 | AID 651706;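 active = share of green or green-and-red cells above 9 and 9% in run 1 or 4 and 3% in run 2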
GFP autofluor – flagged as fluorescent in myeloid differentiation counter-screen; shares compounds with Myeloid diff MLP; ER-HoxA9 myeloid progenitors, no estrogen, GFP autofluorescence flow cytometry; vehicle wells 0%, positive control 100%; fluorescence response, % (no concentration beside the values); hit rate 7.4% among 2,300;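 active = over 5% cells positive for green fluorescent reporter, or over 2% positive for both it and APC stain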;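 also: range taken on the double positive population between DMSO and positive control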
* marks the source's active call; other numbers are inactive results; i = inactive; ? = inconclusive; . = no result given; + = active, no number. Rows were chosen to be rich in hits. Some 2.2% of all compounds tested hit in one or more screens of this group.

SMILES	hiPSC survival	ABCB6 inh MLPCN	Myeloid diff MLP	MIN6 prolif	H9c2 protect	Myeloid diff	GFP autofluor
CC(C)(C)NS(=O)(=O)c1ccc(NC(=S)NC(=O)C2CC2)cc1	2	105	i	1	-4	.	.
O=C(CN1CCN(C(=O)c2ccc(-c3nc4ccccc4s3)o2)CC1)Nc1cccc(F)c1	-2	95	i	.	0	.	.
CN1/C(=C\P(=O)(N(C)C)N(C)C)C(C)(C)c2ccccc21	0	i	+	-5	-14	i	82*
Cc1nc2ccccn2c1C(=O)/C=C/c1ccc(F)cc1	-1	101	i	-3	-2	i	0
Cc1c(O)c(CN(C)C)cc2c1oc(=O)c1ccccc12	0	97	i	4	22	.	.
O=C(OCC(=O)N1CCN(S(=O)(=O)c2ccccc2)CC1)C1CCC1	0	98	i	-1	4	.	.
O=C(N/N=C/c1ccncc1)c1ccc(NC(=O)c2ccc(Cl)cc2)cc1	0	95	i	0	2	.	.
NC(=O)C1CCN(C(=O)c2ccco2)CC1	-2	98	i	-3	0	i	0
O=C(COC(=O)c1cccs1)NCC1CCCO1 (configuration not stated)	5	95	i	4	6	.	.
Cc1ccc(CCNC(=O)CCS(=O)(=O)c2ccc3nc(C)sc3c2)cc1	0	104	i	-3	-3	i	0
O=C(N/N=C/c1c(O)ccc2ccccc12)c1cccnc1	0	105	?	-5	30	.	.
CCOC(=O)/C=C1\Nc2ccccc2OC1=O	1	94	+	-2	-15	i	0
COc1cccc(-c2cc3nc(NCCN4CCCC4)n(C)c(=O)c3s2)c1	-1	97	i	.	22	i	2
COc1cc(-c2cc(C(=O)Nc3ccncc3)c3ccccc3n2)cc(OC)c1OC	0	89	i	2	50	.	.
CC(C)(C)C(=O)Nc1ccccc1C(=O)OCC(=O)c1ccc2c(c1)OCCO2	-1	92	i	-2	-10	.	.
Cc1[nH][nH]c(=O)c1C(c1c(C)[nH][nH]c1=O)c1cn(Cc2ccccc2Cl)c2ccccc12	-2	104	?	.	-10	.	.
C[C@H](NC(=O)c1nc[nH]c1C(=O)N(C)Cc1ccccc1)C(=O)OC(C)(C)C	-2	101	i	1	2	.	.
CN(C)c1cc[n+](CC[n+]2ccc(N(C)C)cc2)cc1	-2	100	i	3	3	.	.
Cc1ccc(C(=O)COC(=O)[C@@H](NC(=O)c2ccco2)C(C)C)s1	-2	101	+	-6	-11	i	0
O/C=c1\ccc2cccc3nc(C(F)(F)F)nc1c23	0	265	i	-5	-22	i	0
Oc1ccc(/C=C/c2ccc3ccccc3n2)cc1	-4	101	+	-6	-32	i	20*
COCCNC(=O)C(c1ccccc1)N(CCOC)C(=O)Cn1nnc2ccccc21 (configuration not stated)	2	96	i	-2	-12	.	.
COc1cccc(NC(=O)N2CCCC2C(=O)NCc2ccc(Cl)cc2)c1 (configuration not stated)	0	101	i	-2	-5	i	0
COc1cccc(C(=O)NC2CC3CCCC(C2)N3CC(=O)Nc2ccccc2C(F)(F)F)c1 (configuration not stated)	0	97	i	-4	-5	.	.
O=C(CNC(=O)c1ccc(Oc2ccccc2)cc1)OC1CCCCC1=O (configuration not stated)	0	92	+	-2	5	i	0
SMILES	hiPSC survival	ABCB6 inh MLPCN	Myeloid diff MLP	MIN6 prolif	H9c2 protect	Myeloid diff	GFP autofluor
CCOC(=O)c1ccccc1NS(=O)(=O)c1ccccc1F	0	109	+	0	-3	i	1
COc1ccc2c(c1)NC(=O)CC(c1ccccc1)=N2	-1	103	i	-2	6	i	0
COc1ccc(C(=O)NCC(C)NC(=O)c2ccc(OC)cc2)cc1 (configuration not stated)	-1	100	i	-2	0	.	.
CCC(=O)Nc1ccc(C2C(=O)c3ccccc3C2=O)cc1	0	99	i	-7	-20	.	.
CC1CCc2c(sc(Nc3nc4c(F)cccc4s3)c2C(N)=O)C1 (configuration not stated)	2	92	+	-3	-9	i	6.4*
CCOC(=O)c1ccc(NC(=O)c2nc[nH]c2C(=O)N(C)CCO)cc1	0	98	+	.	-1	i	0
COc1ccccc1CNC(=O)c1ccc(S(=O)(=O)N(C)C)cc1	-3	95	i	0	3	i	0
NC(Cc1ccc(Cl)cc1)c1csc(NC(=O)NCC2CCCCC2)n1 (configuration not stated)	-6	101	+	.	-20	i	1
Cc1cccc(NC(=O)/C=C/c2ccc([N+](=O)[O-])s2)c1	-2	95	?	.	-5	.	.
COc1cc(NCCCNC(C)C)c2nccc(C)c2c1	-2	114	+	.	-2	i	0
CCOCCn1ccc2c(OCC(=O)Nc3ccccc3F)cccc2c1=O	0	99	i	-2	10	.	.
Cc1cc(/C=C(\C#N)c2nnc(N3CCOCC3)n2-c2ccccc2)c(C)n1-c1ccccc1	.	.	.	0	.	.	.
CCCC1=[N+](CC(=O)c2ccc(Br)cc2)CCn2cccc21	0	109	i	-3	-10	i	3
CC(C)OC(=O)NC(C)(C)COC(=O)Nc1cccc(Cl)c1	-1	97	i	-2	-7	i	0
COC(=O)C1CCCN1C(=O)c1cccs1 (configuration not stated)	-3	92	+	0	1	i	0
CC(=O)c1ccc(NC(=O)CC(NCCC2=CCCCC2)C(=O)O)cc1 (configuration not stated)	0	94	i	-1	10	.	.
CC(C)C(NC(=O)c1ccco1)C(=O)OCC(=O)c1ccccc1 (configuration not stated)	0	99	i	-2	0	.	.
Cc1cc2c(cc1C)N(CC(=O)N1CCCC1)C(=O)CC(c1ccccc1)=N2	4	99	i	2	8	i	0
